Reference: PubChem BioAssay (NCI)
Compounds without any hit were thinned out: in the full panel of roughly 79,000, 15% have a hit. Activity calls are given as the source filed them. No stated cut-off is given here; in the data, active means growth inhibition above about 70%; inactive means the rest.

How the values were obtained:
[1] = NCI Yeast Anticancer Drug Screen. Data for the rad50 strain (AID 155);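 further: 0% = growth of vehicle-only cultures of the same strain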; conditions: S. cerevisiae rad50 strain growth inhibition, stronger effect = higher value
In short: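 Growth of the mutant yeast was measured after compound exposure and referenced to vehicle-treated cultures.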

[2] = NCI Yeast Anticancer Drug Screen. Data for the mec2-1 strain (AID 157); conditions: S. cerevisiae mec2-1 strain, stronger effect = higher value
In short: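 Cells of the genetically defined mec2-1 yeast strain are incubated with test compound. Inhibition of growth is calculated against vehicle-treated controls.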

[3] = NCI Yeast Anticancer Drug Screen. Data for the sgs1 mgt1 strain (AID 161);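 further: 0% = growth of cultures given vehicle only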; conditions: S. cerevisiae sgs1 mgt1 strain, stronger effect = higher value
In short: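 Read-out: growth inhibition vs vehicle controls. Cells: mutant yeast strain deficient in DNA damage repair.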

[4] = NCI Yeast Anticancer Drug Screen. Data for the cln2 rad14 strain (AID 165);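 further: 0% = growth equal to vehicle treated cultures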; conditions: S. cerevisiae cln2 rad14 strain, stronger effect = higher value
In short: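 The screen exposed genetically defined yeast (cln2 rad14) to test compounds and scored growth inhibition relative to vehicle-treated controls.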

[5] = NCI Yeast Anticancer Drug Screen. Data for the bub3 strain (AID 167); conditions: S. cerevisiae bub3 mutant strain, stronger effect = higher value
In short: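 Whole-cell yeast assay. The mutant strain was incubated with compounds, and growth inhibition was determined by comparison with vehicle-treated cells.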

[6] = NCI Yeast Anticancer Drug Screen. Data for the mlh1 rad18 strain (AID 175); conditions: S. cerevisiae mlh1 rad18 strain growth inhibition, stronger effect = higher value
In short: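 Compound-treated yeast growth, normalised to vehicle controls. Strain bears defined DNA repair mutations.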

[7] = at 5.0 µM (retest, dose inferred, filed as 0.5)
[8] = at 50.0 µM (retest, dose inferred, filed as 5.0)

Measured: growth inhibition

CN1C(=O)C2(C)SSC1(C)C(=O)N2C
inactive: [1]; [7] 45% | [2]; [7] 27% | [3]; [7] 43% | [4]; [7] 10% | [5]; [7] 17% | [6]; [7] 57%
active: [1]; [8] 95% | [1]; at 50.0 µM 97.2% | [2]; [8] 95% | [2]; at 50.0 µM 93.8% | [3]; [8] 96% | [3]; at 50.0 µM 97.5% | [4]; [8] 85% | [4]; at 50.0 µM 87.7% | [5]; [8] 93% | [5]; at 50.0 µM 95.5% | [6]; [8] 97% | [6]; at 50.0 µM 98.6%

CC(=O)OC[C@]12C[C@H](OC(=O)CC(C)C)C(C)=C[C@H]1OC1[C@H](O)[C@@H](OC(C)=O)[C@@]2(C)[C@@]12CO2
active: [1]; [7] 97% | [1]; [8] 98% | [1]; at 50.0 µM 92.8% | [2]; [7] 98% | [2]; [8] 99% | [2]; at 50.0 µM 94.4% | [3]; [7] 99% | [3]; [8] 99% | [3]; at 50.0 µM 93.8% | [4]; [7] 97% | [4]; [8] 98% | [4]; at 50.0 µM 91.8% | [5]; [7] 98% | [5]; [8] 99% | [5]; at 50.0 µM 92.2% | [6]; [7] 97% | [6]; [8] 98% | [6]; at 50.0 µM 92.6%

C[CH2][Sn]1([CH2]C)[O]C(=O)CC(=O)[O]1
inactive: [1]; [7] 18% | [1]; [8] 37% | [1]; at 50.0 µM 48.2% | [2]; [7] 10% | [2]; [8] 35% | [3]; [7] 14% | [3]; [8] 55% | [3]; at 50.0 µM 37.8% | [4]; [7] 20% | [4]; [8] 19% | [4]; at 50.0 µM 65.8% | [5]; [7] 15% | [5]; [8] 54% | [5]; at 50.0 µM 59.1% | [6]; [7] 16% | [6]; [8] 24% | [6]; at 50.0 µM 16.5%
active: [2]; at 50.0 µM 70.6%

O=[As]c1ccc(O)c(O)c1 (configuration not stated)
active: [1]; [8] 99% | [1]; at 50.0 µM 97% | [2]; [8] 100% | [2]; at 50.0 µM 99.4% | [3]; [8] 99% | [3]; at 50.0 µM 99.5% | [4]; [8] 99% | [4]; at 50.0 µM 98.8% | [5]; [8] 99% | [5]; at 50.0 µM 99.2% | [6]; [8] 99% | [6]; at 50.0 µM 99.3%
inactive: [1]; [7] 11% | [2]; [7] -4% | [3]; [7] -4% | [4]; [7] -9% | [5]; [7] 22% | [6]; [7] 6%

O=C([CH-]C(=O)c1ccccc1)c1ccccc1.O=C([CH-]C(=O)c1ccccc1)c1ccccc1.[CH2-]CCC.[CH2-]CCC.[Sn+4]
active: [1]; [7] 83% | [1]; [8] 98% | [1]; at 50.0 µM 90.3% | [2]; [7] 91% | [2]; [8] 99% | [2]; at 50.0 µM 93.2% | [3]; [7] 86% | [3]; at 50.0 µM 93% | [5]; [7] 90% | [5]; [8] 93% | [5]; at 50.0 µM 91.8% | [6]; [7] 92% | [6]; [8] 99% | [6]; at 50.0 µM 90%
inactive: [3]; [8] 58%
